Bioassay records (PubChem BioAssay)
Hits are enriched below; roughly 10% of the tested compounds scored in any of these assays.
GLS inhibitor – inhibitors of human glutaminase (GLS). O94925. GLS enzymatic activity, qHTS titration. Potency, µM (top dose mostly 45.5 µM), inactives show at the top dose activity change, negative = inhibition, hits mostly inhibitors. 0.21% of 410,000 active; further: on the % scale 0 is the no-effect control and ±100 the full control effect
Target sequence (O94925 whole entry, looked up): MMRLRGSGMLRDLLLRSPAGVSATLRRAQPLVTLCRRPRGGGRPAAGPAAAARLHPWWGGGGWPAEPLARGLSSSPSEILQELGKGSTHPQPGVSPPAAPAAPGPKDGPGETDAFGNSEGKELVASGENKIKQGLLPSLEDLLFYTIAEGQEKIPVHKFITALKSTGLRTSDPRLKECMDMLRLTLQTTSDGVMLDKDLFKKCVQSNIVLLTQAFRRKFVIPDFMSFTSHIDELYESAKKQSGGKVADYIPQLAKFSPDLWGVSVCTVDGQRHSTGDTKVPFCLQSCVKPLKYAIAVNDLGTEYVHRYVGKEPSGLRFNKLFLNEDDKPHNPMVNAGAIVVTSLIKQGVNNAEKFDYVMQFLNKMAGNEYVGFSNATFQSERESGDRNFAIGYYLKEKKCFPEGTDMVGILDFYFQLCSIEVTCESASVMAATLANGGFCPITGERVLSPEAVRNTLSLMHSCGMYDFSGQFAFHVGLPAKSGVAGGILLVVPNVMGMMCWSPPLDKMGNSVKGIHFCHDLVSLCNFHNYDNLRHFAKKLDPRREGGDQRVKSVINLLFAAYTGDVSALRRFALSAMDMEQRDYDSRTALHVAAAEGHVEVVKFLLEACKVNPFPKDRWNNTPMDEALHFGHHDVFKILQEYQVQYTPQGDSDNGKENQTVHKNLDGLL
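Enzyme dispensed in phosphate buffer (45 mM, pH 8.2, 0.02% Tween-20), compounds pinned in, then 1 mM L-glutamine solution and the glutamate oxidase–HRP–Amplex Red mix added; fluorescence read immediately and again after 30 min at room temperature.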
HP1b chromo inh – blocks HP1-beta chromodomain binding to methylated histone tails. Potency, µM (top dose mostly 114 µM), for the others: at the top dose activity change, negative = inhibition, usual class: inhibitors. AlphaScreen HP1-beta / biotin-H3K9me3 peptide binding. P83916. 0.56% of 390,000 active; further: nearly all actives have a fitted effect of over 70% in size
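AlphaScreen: HP1-beta (50 nM) preformed 30 min with biotin-H3(1-18)K9me3 peptide (50 nM) in PBS pH 7.4, 0.01% Tween-20. Compound added for 30 min at RT, then streptavidin donor/nickel chelate acceptor beads (10 ug/mL) for 30 min.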
JMJD2A Tudor – JMJD2A Tudor domain (human) inhibition; O75164; AlphaScreen JMJD2A-Tudor / H3K4me3 peptide binding; Potency, µM (doses to about 114 µM), for the others: at the highest dose activity change, negative = inhibition, usual class: inhibitors; 4.4% of 390,000 active; AID 504339; further: on the % scale 0 is the no-effect control and ±100 the full control effect; nearly all actives have a fitted effect of over 50% in size
G9a inh – blocks human histone lysine methyltransferase G9a. Q96KQ7. G9a H3K9 monomethylation, AlphaScreen, 2 h. Potency, µM (doses to about 102 µM), for inactives: top-dose activity, negative = inhibition, most hits filed as inhibitors. 8.8% of 350,000 active; further: on the % scale 0 is the no-effect control and ±100 the full control effect; nearly all actives have a fitted effect of over 75% in size
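G9a (20 nM) was preincubated 15 min with compound, then reacted 2 h at room temperature with 500 nM biotin-H3K9 peptide and 20 µM SAM. Monomethyl-H3K9 detected by AlphaScreen using anti-H3K9me1 antibody.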
BAZ2B block – BAZ2B (human) inhibition; Q9UIF8; Potency, µM (titrated, usually from 114 µM), for the others: at the highest dose activity change, negative = inhibition, most hits filed as inhibitors; 4.4% of 360,000 active; AlphaScreen BAZ2B-H3K14Ac peptide displacement; AID 504333; further: on the % scale 0 is the no-effect control and ±100 the full control effect; nearly all actives have a fitted effect of over 60% in size
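Complex of BAZ2B and biotin-H3K14Ac (50 nM apiece) forms over 30 min at RT, then faces library compounds up to 110 uM for another 30 min; AlphaScreen beads added, 20 min dark incubation, luminescence read.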
L3MBTL1 block – blocks human L3MBTL1. 0.66% of 230,000 active. AlphaScreen L3MBTL1–H3K9me1 peptide binding. Potency, µM (highest dose often 57.1 µM), for inactives: top-dose activity, negative = inhibition, hits mostly inhibitors. Q9Y468; further: on the % scale 0 is the no-effect control and ±100 the full control effect; nearly all actives have a fitted effect of over 60% in size
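L3MBTL1 (50 nM) pre-complexed 30 min with biotinylated H3(1-15)K9me1 peptide (75 nM), then compounds added for 30 min at room temperature; AlphaScreen streptavidin donor/nickel chelate acceptor beads (10 ug/mL final) read after 30 min dark incubation.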
* = called active by the depositor; ? = inconclusive; · = not tested or not shown; ! = a repeat was not active; [ ] = dose if it differs, or a comment. The call rests on the fitted dose curve; in most records, active means well fitted curve in the direction sought with a large enough effect; inconclusive means small, poorly fitted or top-dose-only effect, or another doubt; inactive means no such curve, though single readings can be large; an effect the other way counts as inactive or inconclusive. Potency means the concentration at half of the fitted maximal effect.

SMILES | GLS inhibitor | HP1b chromo inh | JMJD2A Tudor | G9a inh | BAZ2B block | L3MBTL1 block
COc1ccc(CNC(=O)C(CCSC)NS(=O)(=O)c2ccc3c(c2)oc(=O)n3C)cc1 (stereo not given) | -11.3% | 1.9% | -18.3% | 8.4%[59 µM] | -0.8% | ·
COc1cccc([C@@H]2Oc3ccc(OC)cc3C(=O)[C@H]2O)c1 | 9.0% | 33.9% | -9.1% | 79.4µM* | 10.3% | 12.1%
O=c1[nH]c2ccc(S(=O)(=O)Nc3ccc(Cl)cc3)cc2o1 | -6.7% | 56.5% | -7.6% | ? | -9.7% | ·
CSc1nnc(-c2ccccc2)n1C | 4.0% | 9.4% | -7.7% | 28.4%[59 µM] | -1.7% | -1.8%
CC(C)=C[C@@H]1C[C@H](C)[C@H]2CC[C@H](C)c3c(O)c(O)c(C)c1c32 | ? | ? | 39.8µM* | 6.3%[0.501 µM] | 56.2µM* | -7.3%
COc1ccc(-c2csc(N3CCN(c4cc5c(cc4Cl)nc(-c4ccncc4)n5CCOCCO)CC3)n2)cc1 | 7.3% | 20.5% | -23.2% | 28.2µM* | 50.1µM* | -7.2%
CC(C)(C)c1ccc(S(=O)(=O)N2CCC(Oc3ccc(-n4cnnn4)cc3)CC2)cc1 | 2.2% | 16.4% | -14.8% | 7.9%[59 µM] | -4.8% | ·
COc1cccc(Cn2c(=O)c(C)nc3cnc(N4CCN(C)CC4)nc32)c1 | · | · | · | 0.8%[0.501 µM] | · | ·
O=[N+]([O-])c1ccc(Sc2nnnn2-c2ccccc2)c(Cl)c1 | -4.7% | ? | ? | 50.1µM* | ? | ·
Cc1ccoc1C(=O)NCCNc1ccc(Cl)cc1[N+](=O)[O-] | 1.7% | ? | ? | 17.8µM* | 44.7µM* | -24.5%
CC(=O)C1=C(O)C(=O)N(c2ccc(O)cc2)C1c1cccc([N+](=O)[O-])c1 (stereo not given) | 23.9% | 21.9% | -6.8% | 50.1µM* | 4.1% | -1.6%
Cc1ccc(CN(Cc2cccn2-c2nnc(N3CCCC3=O)s2)C(=O)Nc2ccccc2Cl)cc1 | -2.4% | 25.1% | -27.6% | -27.2%[59 µM] | -17.1% | ·
O=C(CCN1C(=O)/C(=C/C=C/c2ccccc2)SC1=S)Nc1nccs1 | 5.8% | 1.5% | -12.3% | 4.8% | -3.6% | -1.5%
CCCCOC(=O)C(C)Nc1n[nH]c(=S)[nH]c1=O (stereo not given) | -20.2% | -11.2% | 11.2µM* | ? | ? | ·
CNC(=O)OCc1cccc(COC(=O)NC)n1 | 1.3% | 32.1% | -4.8% | 44.7µM*! | ? | 4.7%
O=C(c1ccco1)N(Cc1ccc(Cl)cc1)C1CCS(=O)(=O)C1 (stereo not given) | 2.9% | 31.5% | -7.4% | · | -6.1% | ·
CN(Cc1ccccc1)C(C(=O)NC1CCCCC1)c1ccc(Cl)cc1 (stereo not given) | 3.2% | 15.0% | -1.0% | 7.2%[59 µM] | 1.6% | ·
O=C(CCN1C(=O)/C(=C/c2ccc(Cl)cc2)SC1=S)Nc1cccc(C(=O)O)c1 | 2.6% | -39.0% | 50.1µM* | 44.7µM* | 31.6µM* | ·
CC(=O)NC(c1ccc2ccccc2c1)c1ccc2cccnc2c1O (stereo not given) | 8.9% | 31.1% | 25.1µM* | -38.4% | 28.2µM* | ?
O=C(O)c1ccccc1C(=O)NCc1ccc2c(c1)OCO2 | 4.0% | ? | 31.6µM* | -0.3% | -7.5% | ·
Clc1cccc(CN2CCN(c3ncccn3)CC2)c1Cl | -3.6% | ? | 20µM* | · | ? | 5.2%
O=C(O)CCN1CCc2ccccc21 | 15.2% | 2.4% | -14.2% | ? | ? | ?
Cc1cccc(OCC(=O)NCc2ccc3c(c2)CCN3C(=O)c2ccccc2)c1 | 6.3% | 10.4% | -18.3% | 5.5%[59 µM] | -17.3% | ·
Cc1c(Cl)cccc1NC(=O)C(=O)NCCc1csc(-c2ccc(C(F)(F)F)cc2)n1 | 1.0% | 25.0%[57 µM] | 2.6% | 8.4%[59 µM] | 5.4% | ·
CCN1/C(=C2\C(=O)N(C)C(=S)N2c2ccccc2)C=Cc2ccccc21 | ? | ? | -28.6% | -140.3%[59 µM] | 39.8µM* | ·
COc1cccc(C(=O)/C=C/Nc2cccc(O)c2)c1 | 32.0% | 10.3% | -31.7% | 14.1µM* | -33.4% | ·
CCC(C(=O)NC(=O)NC(C)=O)c1ccccc1 (stereo not given) | -4.4% | · | · | · | · | ·
